High-throughput results from PubChem BioAssay.
A selection: hits, their analogues and other compounds. The true share with any hit is near 19%.
TDP1 cell CPT: DT40-hTDP1 cell growth loss with CPT. chicken DT40 Tdp1-/-;hTDP1 cells + 20 nM CPT, ATP luminescence, 48 h. Potency, µM (top dose mostly 46.2 µM), for inactives: top-dose activity change, negative = growth inhibition, usual class: inhibitors. hit rate 12% among 420,000; further: nearly all actives have a fitted effect of over 55% in size
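Chicken DT40 Tdp1-/- cells complemented with human TDP1, 400 cells/well, exposed to compounds plus 20 nM camptothecin for at least 48 h at 37 C; viability read as ATP content by CellTiter-Glo luminescence.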
DT40 TDP1 no CPT: qHTS for Inhibitors of human tyrosyl-DNA phosphodiesterase 1 (TDP1): qHTS in cells in absence of CPT. DT40 Tdp1-/- hTDP1 cells, no CPT, ATP luminescence, 48 h. hit rate 15% among 420,000. AID 686978, 2013. Potency, µM (highest dose often 46.2 µM), for inactives: top-dose activity change, negative = growth inhibition, most hits filed as inhibitors; further: nearly all actives have a fitted effect of over 55% in size
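DT40 Tdp1-/-;hTDP1 cells, no CPT (DMSO vehicle only), 400 cells/well; compounds pin-transferred; ≥48 hr, 37 °C; CellTiter-Glo 30 min RT dark, luminescence read.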
HT1080-NT tox: kills 2HG-producing HT-1080-NT fibrosarcoma cells. HT-1080-NT fibrosarcoma viability, CellTiter-Glo ATP luminescence, 48 h. hit rate 1.6% among 360,000. Potency, µM (highest dose often 46.1 µM), inactives show at the highest dose activity, negative = less viability, hits mostly cytotoxic. AID 686970;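 further: NT is the 2HG producing partner of a matched IDH1 knockdown line; 0% = DMSO-treated cells and -100% = media-only wells without cells; nearly all actives have a fitted effect of over 55% in size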
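Read-out is CellTiter-Glo luminescence after 10 minutes at room temperature, following 48 hours' compound treatment of HT-1080-NT cells (750 cells/well, RPMI, 5% FBS, 37 degrees C).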
HT1080 IDH1KD tx: HT-1080 IDH1 knockdown cell toxicity (counter line); HT-1080 IDH1 knockdown viability, ATP luminescence, 48 h; Potency, µM (highest dose often 46.1 µM), inactives show at the top dose activity, negative = toxicity, hits mostly cytotoxic; hit rate 2% among 360,000; AID 686971;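 further: 0% = DMSO wells and -100% = cell-free medium wells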
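After a 2 h attachment period, IDH1KD HT-1080 cells took pin-transferred compound for 48 h at 37 °C; ATP-based luminescence after 10 min room-temperature reagent incubation reported viability.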
KB-V1 MDR tox: kills drug-selected multidrug resistant KB-V1 cells; KB-V1 MDR cells viability, CellTiter-Glo, 72 h; hit rate 3.4% among 400,000; Potency, µM (titrated, usually from 46.1 µM), hits mostly cytotoxic; AID 1347076; further: nearly all actives have a fitted effect of over 60% in size
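KB-V1, DMEM (no phenol red) + 10% FBS; cpd pin-transferred, titration series; 72 h, 37 degrees C; CellTiter-Glo, luminescence. Data normalized, curve-fit.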
KB-3-1 tox: kills parental KB-3-1 adenocarcinoma cells; KB-3-1 viability, CellTiter-Glo ATP luminescence, 72 h; Potency, µM (series often up to 46.1 µM), hits mostly cytotoxic; hit rate 1.4% among 400,000; further: nearly all actives have a fitted effect of over 60% in size
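Using CellTiter-Glo luminescence, growth of non-resistant KB-3-1 adenocarcinoma cells is assessed 72 h after pin-tool compound addition at 37 °C. Normalized responses across the concentration series yield fitted curves.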
* marks the source's active call; other numbers are inactive results; i = inactive; ? = inconclusive; / = no result shown; [ ] = dose if it differs, or a comment. The call rests on the fitted dose curve; in most records, active means well fitted curve in the direction sought with a large enough effect; inconclusive means small, poorly fitted or top-dose-only effect, or another doubt; inactive means no such curve, though single readings can be large; an effect the other way counts as inactive or inconclusive. Unless noted, on the % scale 0 is the no-effect control and ±100 the full control effect; potency means the concentration at half of the fitted maximal effect.

SMILES | TDP1 cell CPT | DT40 TDP1 no CPT | HT1080-NT tox | HT1080 IDH1KD tx | KB-V1 MDR tox | KB-3-1 tox
Cc1ccc(-c2csc3ncnc(Nc4ccc(C(=O)O)cc4)c23)cc1 | ? | ? | -5.8% | -11.0% | i | i
CNC(=O)c1cnc2sc(N3CCC(C)CC3)nn2c1=O | -0.2% | -10.1% | / | / | i | i
COc1ccc(OC)c(/C=N/NC(=O)c2ccc(=O)[nH]n2)c1 | 2.8% | -10.5% | -2.4% | -0.7% | ? | i
CCOC(=O)N1CCN(S(=O)(=O)N2CCCC(C(=O)NCCCN3CCCCC3)C2)CC1 (stereo unspecified) | -7.3% | 28.3% | 2.9% | 20.0% | i | i
CCCN(CC1CCCO1)C(=O)CCc1nnc(CCc2ccc(OC)cc2)o1 (stereo unspecified) | 23.1µM* | ? | 13.5% | 2.1% | i | i
COc1cccc(CNn2c(-c3cccc(C)c3)nc3ccccc3c2=O)c1 | ? | 18.4µM* | ? | 3.2%[9.24 µM] | i | i
OC(CNCC(c1ccco1)N1CCCCC1)c1ccccc1 (stereo unspecified) | 16.2% | -24.5% | 8.2% | 0.3% | ? | i
Cc1cc(Br)c(S(=O)(=O)n2nnc3ccccc32)cc1C | -20.0% | -7.6% | -0.1% | 3.6%[9.24 µM] | i | i
COc1cccc(OCc2cc(C(=O)NC3CCOCC3)no2)c1 | -6.6% | 15.9% | -4.7% | 1.6% | ? | i
COc1ccc(N2CCN(C(=O)C3CCN(S(=O)(=O)c4cccs4)CC3)CC2)cc1 | ? | 23.1µM* | -11.6% | -5.4% | ? | i
CCn1c(CNc2ccc(F)cc2)nnc1SCC(=O)Nc1ccc(OC)cc1 | -22.0% | -15.1% | 1.2% | 7.2% | i | i
N#CCN1C(=O)C2CCCN2c2ccc(S(=O)(=O)N3CCOCC3)cc21 (stereo unspecified) | -7.7% | -1.6% | 11.1% | 8.7% | i | i
O=C(COC(=O)Cc1c[nH]c2ccccc12)NC1CCCCC1 | 10.0% | -11.0% | -11.3% | 0.0% | i | i
Cc1ccc(-c2cn3c(n2)sc2cc(C(=O)NCCCc4ccccc4)ccc23)c(C)c1 | 23.1µM* | 18.4µM* | / | / | i | i
CCCCNC(=O)/C=C/c1ccc(S(=O)(=O)Nc2ccc(OC)cc2)cc1 | -29.8% | -6.5% | -18.1% | -20.1% | i | i
COc1cccc(OC)c1OCCN1CCC(C(=O)NC(c2ccccc2)c2ncccc2C)CC1 (stereo unspecified) | ? | ? | -26.9% | -26.3% | i | i
COc1ccc(-c2ccccc2)c2oc(-c3ccco3)cc(=O)c12 | -17.1% | ? | 19.5% | 13.7% | i | i
COc1ccc(OC)c(C2=NOC(C(=O)N3CCCc4ccccc43)C2)c1 (stereo unspecified) | -19.8% | ? | 0.0% | -1.5% | 16.4µM* | i
CCc1nnc(NC(=O)CCS(=O)(=O)c2ccccc2)s1 | 25.9µM* | ? | -1.3% | -9.7% | i | i
COCC(=O)Nc1cc(C(=O)N2CCCOc3c(cccc3OC)C2)c2c(c1)nc(C1CCC1)n2C | 15.2% | -15.0% | / | / | / | /
CN(C)S(=O)(=O)Oc1cccc(C(=O)Nc2cccc(Cl)c2)c1 | 14.6µM* | 18.4µM* | -17.0% | ? | ? | i
COc1ccc(OC)c(NC(=O)c2cc3n(n2)C(C(F)(F)F)CC(c2ccc4c(c2)OCO4)N3)c1 (stereo unspecified) | ? | ? | ? | ? | 11.6µM* | ?
Cc1cc(C)n(-c2nc(NC(C)C)nc(NC(C)(C)C)n2)n1 | 1.26µM* | 0.794µM* | / | / | i | i
Cc1ccc(NC(=S)NCCC(c2ccccc2)c2ccccc2)c(C)c1 | 23.1µM* | 16.4µM* | -17.3% | -22.2% | i | ?
CCc1ccc(C2CC(=O)Nc3c2c(=O)n(C)c2ncnn32)cc1 (stereo unspecified) | / | / | / | / | ? | i
SMILES | TDP1 cell CPT | DT40 TDP1 no CPT | HT1080-NT tox | HT1080 IDH1KD tx | KB-V1 MDR tox | KB-3-1 tox
O=C(NCc1ccc(Cl)cc1)c1ccccc1CCc1ccccc1 | -11.8% | -29.6% | -2.0% | -5.8% | 20.6µM* | i
O=C(NC1CCSc2ccccc21)c1ccccc1Br (stereo unspecified) | -25.5% | -0.7% | 14.0% | 7.5% | i | i
C/C(=N\NC(=S)NC(C)C)c1ccc(-n2ccnc2)cc1 | 3.26µM* | 4.11µM* | 15.3% | 5.6%[9.24 µM] | ? | i
Cc1ccccc1S(=O)(=O)Nc1nc2ccccc2nc1N1CCc2ccccc2C1 | -25.4% | ? | -9.3% | -18.8% | 20.6µM* | i
COc1ccc(Cn2c(C(=O)O)c(CNC3CCCCCC3)c3ccc(OC)cc32)cc1 | 16.4µM* | ? | / | / | ? | ?
CCN1C(C(=O)c2ccccc2)=C(OC(=O)COc2ccccc2)c2ccccc2S1(=O)=O | ? | 16.4µM* | / | / | / | /
Cc1cc(-c2nn(-c3ccccc3F)cc2CNCCc2cnccn2)c(C)s1 | ? | -28.3% | -13.0% | -22.6% | ? | i
Clc1ccc(-c2cn3cc(Cl)ccc3n2)cc1 | -2.4% | -10.9% | -1.1% | 0.2% | i | i
COc1ccccc1C1CCN(C(=O)c2ccc(C(C)(C)C)cc2)CC1 | ? | 16.4µM* | ? | ? | i | i
CCOC(=O)C1=C(C)NC(=S)NC1c1ccc(-c2cccc(Cl)c2C)o1 (stereo unspecified) | 16.4µM* | 11.6µM* | -29.8% | ? | ? | ?
NN1C(=O)/C(=C\c2ccco2)SC1=S | 2.2% | -9.9% | -3.7% | -8.3% | i | i
CCCn1c(=O)sc2cc(NC(=O)c3ccc(OC)c(Br)c3)ccc21 | ? | ? | / | / | i | 23.1µM*
Cc1ccc(C)c(NC(=O)c2cnn(-c3ccc(F)cc3F)c2C2CCNCC2)c1 | 20.6µM* | 9.2µM* | / | / | i | i
COc1ccc(Cn2c(C3CCCCC3)nc3c(c(=O)c4ccccc4n3C)c2=O)cc1 | ? | 16.4µM* | 3.3% | 5.7% | ? | i
CCN(CC(=O)NCc1cccs1)C(=O)c1ccc(S(=O)(=O)Nc2ccccc2F)cc1 | 6.8% | -12.3% | -0.4% | 0.5% | i | i
CCN1C(=NCCN2CCOCC2)N[C@@H](c2ccccc2)C(C(=O)OC)=C1C | -8.2% | -9.4% | 0.9% | 0.9% | i | i
